Source: PubChem (several laboratories)
NPR1 activator – GC-A (human) enzyme activation; 370,000 tested, 0.14% active; P16066; AID 1671463; HEK293 GC-A cells, cGMP TR-FRET, EC30 ANP; 0% at EC30 ANP, 100% saturating ANP; activation, % at 10 µM; in the data active means activation above about 40%
Target sequence (P16066 whole entry, looked up): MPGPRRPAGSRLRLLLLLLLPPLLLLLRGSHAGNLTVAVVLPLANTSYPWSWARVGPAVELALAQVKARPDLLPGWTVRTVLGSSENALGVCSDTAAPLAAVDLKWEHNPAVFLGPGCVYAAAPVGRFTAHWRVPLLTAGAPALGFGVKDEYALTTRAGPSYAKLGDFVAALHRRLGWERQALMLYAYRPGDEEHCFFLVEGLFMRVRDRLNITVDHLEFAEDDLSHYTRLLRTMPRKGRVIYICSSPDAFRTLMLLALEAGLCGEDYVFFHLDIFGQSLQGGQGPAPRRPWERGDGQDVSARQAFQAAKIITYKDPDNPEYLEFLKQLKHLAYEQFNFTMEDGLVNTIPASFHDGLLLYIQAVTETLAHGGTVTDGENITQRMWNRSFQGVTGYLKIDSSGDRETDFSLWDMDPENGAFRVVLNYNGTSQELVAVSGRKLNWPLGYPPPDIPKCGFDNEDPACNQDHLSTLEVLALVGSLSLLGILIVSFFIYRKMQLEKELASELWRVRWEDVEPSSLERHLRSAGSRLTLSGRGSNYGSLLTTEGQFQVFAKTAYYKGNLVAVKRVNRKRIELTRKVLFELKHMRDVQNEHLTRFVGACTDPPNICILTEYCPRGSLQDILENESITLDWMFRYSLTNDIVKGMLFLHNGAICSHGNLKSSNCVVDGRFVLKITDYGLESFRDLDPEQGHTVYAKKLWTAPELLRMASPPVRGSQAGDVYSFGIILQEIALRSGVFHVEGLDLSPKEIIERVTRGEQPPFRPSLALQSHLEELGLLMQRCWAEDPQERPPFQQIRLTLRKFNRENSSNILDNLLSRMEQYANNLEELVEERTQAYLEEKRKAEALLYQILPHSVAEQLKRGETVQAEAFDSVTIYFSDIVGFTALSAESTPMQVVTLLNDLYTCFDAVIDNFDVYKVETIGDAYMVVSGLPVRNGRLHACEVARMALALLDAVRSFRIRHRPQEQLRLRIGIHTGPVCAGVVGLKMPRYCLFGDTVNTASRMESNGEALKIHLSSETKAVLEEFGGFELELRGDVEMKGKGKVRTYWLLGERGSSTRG
ADAM17 inh – ADAM17 inhibition, QFRET primary screen; 370,000 tested, 0.83% active; inhibition, % at 6.95 µM; P78536; AID 720648; recombinant ADAM17, EDANS/DABCYL FRET peptide cleavage;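 active means inhibition above the mean of compounds lying between control limits plus 3 SD, set per campaign, cut at about 8.5% in these data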
NPR2 activator – GC-B (human) receptor activation; P20594; HEK293-GC-B cells, CNP EC30, cGMP TR-FRET; 0% at EC30 CNP, 100% saturating CNP; activation, % at 10 µM; 370,000 tested, 0.11% active; AID 1920062;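 active means activation at 10 µM reaching about 35% in either raw or pattern-adjusted values, limit read from the data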
ADAM10 inh – inhibitors of human ADAM10 | recombinant ADAM10, EDANS/DABCYL FRET peptide cleavage, 3 h | inhibition, % at 7 µM | 370,000 tested, 0.62% active | AID 720582;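 active means inhibition above a per-campaign cutoff equal to the mean of compounds falling between control-based bounds plus 3 SD, cut at about 20% in these data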
Hits are given with their value; n = inactive. Rows were chosen to be rich in hits. Some 1.3% of all compounds tested hit in one or more screens of this group.

SMILES | NPR1 activator | ADAM17 inh | NPR2 activator | ADAM10 inh
COc1ccccc1NC(=O)CN1C(=O)NC2(CCCCCCC2)C1=O | n | n | n | n
O=c1c(Cl)c(Cl)cnn1Cc1nnc(-c2ccc(Cl)cc2)o1 | 49.3 | n | n | n
CCOc1ccc(S(=O)(=O)N(C)CCO)cc1-c1nc2c(C(C)(C)C)nn(C)c2c(=O)[nH]1 | 59.4 | n | 67.3 | n
COC(=O)c1nn(-c2ccc(OC)cc2)c(=O)cc1O | n | n | n | n
COC(=O)c1ccc(C2c3[nH]c4ccccc4c3C[C@H]3C(=O)N(C4CC4)CC(=O)N23)cc1 (some centres undefined) | 55.0 | n | n | n
Cc1nc(C(F)(F)F)ccc1C(=O)N1CCC1(C)C(=O)NS(=O)(=O)c1cccc(Cl)c1 (centres undefined) | n | n | n | n
CCCS(=O)(=O)c1c(S(=O)(=O)CCC)c2ccc(C(N)=O)cn2c1C(=O)c1ccc(OC)cc1 | n | n | 55.7 | n
COc1ccc2nc(NC(=O)c3cccc(N4C(=O)CCC4=O)c3)sc2c1 | 53.7 | n | n | n
COCCn1c(-c2ccc(-c3ccccc3Cl)o2)nc2c1c(=O)[nH]c(=O)n2CC(C)C | n | n | 36.5 | n
c1cc2ccn(CC3CC3)c2cc1-c1ccc2ccn(CC3CC3)c2c1 | n | n | 38.0 | n
CCCn1c(N)c(C(=O)CSc2nc(C)nc3sc(C)c(C)c23)c(=O)[nH]c1=O | 40.7 | n | n | n
O=C(Nc1nc2ccc(Cl)cc2s1)c1cccc(N2C(=O)CCC2=O)c1 | 73.7 | n | n | n
Cc1cc(C)cc(N=Cc2ccc([N+](=O)[O-])s2)c1 | n | n | n | n
N#CCCn1cc(/C=N/NC(N)=S)c(-c2ccc(Br)cc2)n1 | n | n | 55.1 | n
Cc1ccc(Nc2c(-c3cccnc3)nc3ccc(Br)cn23)cc1 | 45.5 | n | 43.7 | n
O=C1NCCN/C1=C\C(=O)c1ccc(Cl)cc1 | 40.9 | n | n | n
COc1cc2cc(CCOC(=O)c3ccc(F)cc3)oc(=O)c2cc1OC | n | n | n | n
O=C(NC1CCCCC1)c1ccc2ccccc2c1 | n | n | n | n
O=C(NCc1ccccc1)c1onc(CSc2ccccc2)c1C(=O)NCc1ccccc1 | n | n | n | n
Cc1ccc(S(=O)(=O)N(C)C)cc1NC(=O)COC(=O)CCC1CCCC1 | n | n | n | n
CCOc1ccc(S(=O)(=O)N(C)C)cc1-c1nc2c(C(C)(C)C)nn(C)c2c(=O)[nH]1 | 58.4 | n | 68.5 | n
Cc1cc(C(=O)NC2CCCc3c2cnn3-c2ccc(C(C)(C)C)cc2)nn1C (centres undefined) | n | n | n | n
Cc1ccc(NC(=O)c2cc(S(=O)(=O)N3CCCCC3)ccc2N2CCOCC2)c(C)c1 | n | n | n | n
CC(COc1cccc(C(F)(F)F)c1)CN1CCC(C(O)(c2ccccc2)c2ccccc2)CC1 (centres undefined) | n | n | n | n
COc1cccc(OC)c1OCCCNC1CCCC1 | n | n | n | n
SMILES | NPR1 activator | ADAM17 inh | NPR2 activator | ADAM10 inh
O=C(NCCc1ccc(Cl)cc1)c1cc(S(=O)(=O)N2CCCC2)ccc1F | n | n | n | n
C=CCCC(=O)N[C@H]1CC[C@@]23CCCN2C(=O)CCC[C@H]3[C@H]1CCC | n | n | n | n
Cc1ccc(Nc2c(-c3ccccc3)nc3cnccn23)cc1 | 48.7 | n | n | n
CC(C)(C)OC(=O)N[C@H](C(=O)OC(C)(C)C)c1ccc(C(F)(F)F)cc1 | n | n | n | n
O=C(CCCN1C(=O)/C(=C/c2ccccc2Cl)SC1=S)NNC(=O)c1ccc(Cl)cc1Cl | n | n | n | 20.8
O=C1C(SCCO)=C(SCCO)C(=O)c2ccccc21 | 50.5 | n | n | n
OC(c1ccc(Cl)c(F)c1)c1ncc(-c2ccccc2C(F)(F)F)[nH]1 (centres undefined) | n | n | n | n
COc1ccc2cc(CO)c3cc(OC)c(OC)cc3c2c1 | n | n | n | n
CCCOc1ccc(/C=C2/C(=O)ON=C2C)cc1Cl | 44.6 | n | n | n
COc1ccccc1CNS(=O)(=O)c1ccc(-n2cnnn2)c(C)c1 | n | n | n | n
C=CCNC(=O)c1ccccc1NC(=O)c1ccc(Cl)c(S(=O)(=O)Nc2ccccc2)c1 | n | n | n | 26.9
CC(=O)c1ccc(N2CCN(C(C)C(=O)Nc3ccc4c(c3)OCCO4)CC2)cc1 (centres undefined) | n | n | n | n
Cc1ccccc1NC(=O)C(C)Sc1nnc(CN2CCCC2)n1Cc1ccccc1 (centres undefined) | n | n | n | n
